Rows were chosen to be rich in hits. Some 6.9% of all compounds tested hit in one or more screens of this group.
JMJD2A Tudor inh = inhibitors of human JMJD2A Tudor domain; O75164; AlphaScreen JMJD2A-Tudor / H3K4me3 peptide binding; Potency, µM (doses to about 114 µM), inactives show top-dose activity change, negative = inhibition, hits mostly inhibitors; 390,000 compounds, 4.4% hits; further: on the % scale 0 is the no-effect control and ±100 the full control effect; nearly all actives have a fitted effect of over 50% in size
L3MBTL1 inh = inhibitors of human L3MBTL1 | AlphaScreen L3MBTL1–H3K9me1 peptide binding | Potency, µM (series often up to 57.1 µM), without a hit: at the top dose activity, negative = inhibition, usual class: inhibitors | 230,000 compounds, 0.66% hits; further: on the % scale 0 is the no-effect control and ±100 the full control effect; nearly all actives have a fitted effect of over 60% in size
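L3MBTL1 (50 nM) pre-complexed 30 min with biotinylated H3(1-15)K9me1 peptide (75 nM), then compounds added for 30 min at room temperature; AlphaScreen streptavidin donor/nickel chelate acceptor beads (10 ug/mL final) read after 30 min dark incubation.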
PLK1 PBD inh = blocks phosphopeptide binding to human PLK1 polo-box domain; 360,000 compounds, 2.8% hits; Plk1 PBD binding of FITC phosphopeptide, fluorescence polarization; P53350; AID 720504; Potency, µM, for the others: max response, negative = inhibition, usual class: inhibitors; further: series mostly up to about 57 µM; on the % scale 0 is the no-effect control and ±100 the full control effect; nearly all actives have a fitted effect of over 65% in size
Target sequence (P53350 whole entry, looked up, the tested form may be a part): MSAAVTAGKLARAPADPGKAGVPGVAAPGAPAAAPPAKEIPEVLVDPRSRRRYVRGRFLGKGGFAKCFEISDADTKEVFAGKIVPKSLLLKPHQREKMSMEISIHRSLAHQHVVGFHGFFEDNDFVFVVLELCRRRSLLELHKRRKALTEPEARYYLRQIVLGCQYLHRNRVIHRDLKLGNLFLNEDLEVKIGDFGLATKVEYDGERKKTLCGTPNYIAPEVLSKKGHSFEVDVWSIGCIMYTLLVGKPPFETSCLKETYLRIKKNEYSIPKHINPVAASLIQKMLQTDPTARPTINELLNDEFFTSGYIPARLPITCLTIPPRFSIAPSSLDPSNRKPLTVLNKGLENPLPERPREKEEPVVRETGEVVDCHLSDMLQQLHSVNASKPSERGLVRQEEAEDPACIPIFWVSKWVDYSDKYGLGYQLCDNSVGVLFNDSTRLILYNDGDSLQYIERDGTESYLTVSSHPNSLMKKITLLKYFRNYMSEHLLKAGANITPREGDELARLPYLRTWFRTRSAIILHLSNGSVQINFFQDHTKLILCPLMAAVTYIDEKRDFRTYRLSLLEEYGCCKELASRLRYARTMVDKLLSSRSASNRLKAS
VDR inh = inhibitors of human vitamin D receptor | P11473 | VDR-SRC2-3 peptide fluorescence polarization, 2 h | Potency, µM, without a hit: max response, negative = inhibition, actives largely listed as inhibitors | 400,000 compounds, 0.93% hits | AID 504847; further: on the % scale 0 is the no-effect control and ±100 the full control effect
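After 23 nl compound addition and a short centrifugation, plates sat for 2 hours at ambient temperature; polarization of fluorescence then indicated loss of VDR binding to peptide SRC2-3.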
BAZ2B block = BAZ2B (human) inhibition; AlphaScreen BAZ2B-H3K14Ac peptide displacement; Potency, µM (highest dose often 114 µM), for inactives: at the top dose activity change, negative = inhibition, hits mostly inhibitors; 360,000 compounds, 4.4% hits; AID 504333; further: on the % scale 0 is the no-effect control and ±100 the full control effect; nearly all actives have a fitted effect of over 60% in size
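AlphaScreen displacement of biotin-H3(5-23)K14Ac peptide (50 nM final) from BAZ2B (50 nM final) in PBS pH 7.4, 0.01% Tween-20; complex preformed 30 min RT, then compounds (top 110 uM) 30 min RT, beads 20 min dark.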
HP1b binding inh = inhibitors of HP1-beta chromodomain binding to methylated histone tails; Potency, µM (titrated, usually from 114 µM), for the others: at the highest dose activity change, negative = inhibition, hits mostly inhibitors; P83916; 390,000 compounds, 0.56% hits; AID 540317; AlphaScreen HP1-beta / biotin-H3K9me3 peptide binding; further: nearly all actives have a fitted effect of over 70% in size
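Compound inhibition of the preformed complex between 50 nM HP1-beta and 50 nM biotinylated H3K9me3 peptide was read by AlphaScreen. Buffer was PBS pH 7.4 with 0.01% Tween-20. Incubations ran 30 min at room temperature, with 10 ug/mL donor/acceptor beads.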
The depositor's hits bear a star; ? = inconclusive; . = no result given; [ ] = another dose, or the depositor's remark. The call rests on the fitted dose curve; in most records, active means well fitted curve in the direction sought with a large enough effect; inconclusive means small, poorly fitted or top-dose-only effect, or another doubt; inactive means no such curve, though single readings can be large; an effect the other way counts as inactive or inconclusive. Potency means the concentration at half of the fitted maximal effect.

SMILES	JMJD2A Tudor inh	L3MBTL1 inh	PLK1 PBD inh	VDR inh	BAZ2B block	HP1b binding inh
COc1ccc(Br)cc1CN1CCN(Cc2c[nH]c3ccccc23)CC1	2.82µM*	.	2.5%	-3.4%	14.1µM*	?
Cc1cc(C)cc(NC(=O)N2CCC(N3CCCCC3)CC2)c1	-4.7%	.	.	10.2%	0.4%	32.2%
Cc1ccc(C(=O)Nc2ccc3nc(SCC(=O)N4CCCc5ccccc54)sc3c2)cc1	-14.9%	.	.	19.9%	-9.0%	35.5%
COc1ccc(Cn2ccnc2)cc1Br	?	.	-1.0%	3.1%	50.1µM*	5.5%
CCOC(=O)C1CCCN(CC(=O)N2CCCc3c2c(=O)oc2ccc(OCc4ccccc4)cc32)C1 (stereo not drawn)	39.8µM*	.	.	-4.8%	-22.6%	8.4%
CC(=O)c1cc(-c2ccc(F)cc2)n(CC(=O)NCc2cccs2)c1C	9.1%	-3.1%	2.1%	12.1%	-27.7%	19.1%
O=[N+]([O-])c1cccc(N=Nc2ccc(O)cc2O)c1	?	.	-6.5%	-2.4%	.	-11.7%[57 µM]
CC1CCCCC12NC(=S)N(c1ccccc1)N2 (stereo not drawn)	11.2µM*	7.3%	-14.5%	0.8%	-15.2%	?
COc1cc(C(=O)NC2CCN(CC(=O)Nc3cccc(C)c3C)CC2)cc(OC)c1OC	?	-0.1%	26.7µM*	-20.4%	-20.9%	25.2%
FC(F)(F)c1ccc(Cl)c(-n2c(-c3ccco3)n[nH]c2=S)c1	?	.	-13.1%	-15.2%	-12.8%	50.3%
Cc1ccc(NC(=O)C(=Cc2ccc(C(=O)O)cc2)C(=O)Nc2ccc(C)cc2C)c(C)c1	-10.9%	0.4%	-7.1%	25.1µM*	-17.8%	24.7%
CC1CCCC(NC(=O)CCC(=O)N2CCOc3ccccc32)C1C (stereo not drawn)	?	.	15µM*	?	-4.2%	16.2%
Cc1cc(OCC(=O)Nc2ccc(S(=O)(=O)N3CCN(C)CC3)cc2)cc(C)c1Cl	50.1µM*	-4.6%[11.4 µM]	-3.8%	12.7%	50.1µM*	-17.4%
Cc1cccc(NC(=S)NCCc2ccccc2)n1	-14.6%	-4.0%[11.4 µM]	33.6µM*	-5.4%	-38.2%	16.6%
COc1cc(C(=O)OC(C)CN2CCCCC2)cc(OC)c1OC (stereo not drawn)	-15.8%	0.5%	-16.1%	-6.7%	6.3%	34.4%
CC(=O)Nc1ccc(SCC(=O)c2cc(C)ccc2C)cc1	-0.7%	.	18.9µM*	-13.7%	-37.2%	31.9%
N#Cc1nc(Nc2cc(Cl)cc(Cl)c2)nc(NC2CCCC2)n1	-5.5%	.	.	.	.	.
COc1ccc2c(c1)c1c(c(=O)n(CCc3ccccc3)c(=O)n1Cc1cccc(C)c1)n2C	-6.2%	.	.	2.5%	-9.0%	30.1%
Cc1ccc(N)cc1S(=O)(=O)N(C)C	-21.6%	-19.9%	-8.3%	-4.1%	-32.2%	36.5%
Cn1c(=O)c([N+](=O)[O-])c(Cl)c2ccccc21	-4.5%	-0.3%	?	17.8µM*	-8.0%	10.9%
O=C(O)C1C2C=CC(O2)C1C(=O)Nc1ccc(S(=O)(=O)Nc2ccccc2)cc1 (stereo not drawn)	79.4µM*	-16.5%	-22.8%	-19.0%	-4.5%	?
COc1cc(/C=C/c2ccc3cccc(OC)c3n2)c(O)c([N+](=O)[O-])c1	-2.1%	-6.3%	2.1%	-22.5%	-12.4%	36.2%
COc1cccc(-c2nc(NC3CCNCC3)c3ccccc3n2)c1	.	.	.	1.0%	.	.
CSc1nc2ccccc2n1C(=O)NC1CCCCC1	0.4%	.	?	-1.5%	-20.7%	22.5%
COc1cc(/C=C/C(=O)OCC(=O)Nc2ccc(C)c(S(=O)(=O)N3CCCCC3)c2)ccc1O	35.5µM*	-7.8%	7.52µM*	?	?	-15.2%
O=C(O)CNS(=O)(=O)c1ccc2c3c(cccc13)C(=O)N2	28.2µM*	-85.2%	-10.2%	-20.2%	42.5%	4.3%
CC(=O)Nc1ccc(SCC(=O)O)cc1	-7.0%	1.2%	?	2.6%	-25.4%	42.8%
CC[N+](C)(CC)CCC(c1ccccc1)C1CCCCC1 (stereo not drawn)	?	-2.5%	-20.1%	25.0%	50.1µM*	?
CC(C)CC1C(=O)N(Cc2cn(Cc3ccco3)nn2)CCS(=O)(=O)N1Cc1ccc(-c2ccccc2)cc1 (stereo not drawn)	.	.	3.8%	.	.	.
